Test results from PubChem BioAssay AID1159580 (chemical genetic matrix, 2015).
Out of some 5,500 compounds screened, about 2,000 (36%) were called active. Not shown: some 18% with an inconclusive outcome. Rule as the data show it: active = normalized growth mostly below about 0.91 (no sharp cut-off); inconclusive = no clear call, values can overlap the other calls; inactive = mostly above about 0.92. Some of the results follow.

Experiment: chemical genetic growth profiling, strain panel (AID 1159580);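 also: tested at 20 µM; growth read once vehicle control cultures reached saturation at 30 °C; 1 = growth at the plate median or of vehicle wells; lower values mean less growth of the strain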
Conditions: growth OD

Measured: normalized growth

CCCCC(=O)O[C@]1(C(=O)CO)[C@@H](C)CC2C3CCC4=CC(=O)C=C[C@]4(C)[C@@]3(F)C(O)C[C@@]21C (some centres undefined)
inactive: S. cerevisiae deletion strains, locus YKL009W, strain mrt4, stronger effect = lower value 0.969 | S. cerevisiae deletion strains, locus YKL068W, stronger effect = lower value 0.991 | S. cerevisiae deletion strains, locus YKL085W, strain MDH1 (second series), stronger effect = lower value 0.987 | S. cerevisiae deletion strains, locus YKL085W, strain MDH1, stronger effect = lower value 0.987 | S. cerevisiae deletion strains, locus YKL160W, strain elf1, stronger effect = lower value 0.958 | S. cerevisiae deletion strains, locus YKL190W, strain CNB1, stronger effect = lower value 0.999 | S. cerevisiae deletion strains, locus YKR001C, strain vps1, stronger effect = lower value 0.972 | S. cerevisiae deletion strains, locus YKR026C, strain gcn3, stronger effect = lower value 0.97 | S. cerevisiae deletion strains, locus YKR091W, strain srl3, stronger effect = lower value 0.986 | S. cerevisiae deletion strains, locus YLL001W, strain dnm1, stronger effect = lower value 0.919 | S. cerevisiae deletion strains, locus YLL026W, stronger effect = lower value 0.964 | S. cerevisiae deletion strains, locus YLL041C, strain sdh2, stronger effect = lower value 0.991 | S. cerevisiae deletion strains, locus YLR027C, strain aat2, stronger effect = lower value 0.977 | S. cerevisiae deletion strains, locus YLR039C, strain RIC1, stronger effect = lower value 1.07 | S. cerevisiae deletion strains, locus YLR058C, strain SHM2, stronger effect = lower value 0.95 | S. cerevisiae deletion strains, locus YLR102C, strain apc9, stronger effect = lower value 1 | S. cerevisiae deletion strains, locus YLR113W, strain HOG1, stronger effect = lower value 0.956 | S. cerevisiae deletion strains, locus YLR221C, strain rsa3, stronger effect = lower value 0.993 | S. cerevisiae deletion strains, locus YLR258W, strain gsy2, stronger effect = lower value 0.99 | S. cerevisiae deletion strains, locus YLR262C, strain YPT6 (second series), stronger effect = lower value 0.948 | S. cerevisiae deletion strains, locus YLR262C, strain YPT6, stronger effect = lower value 1.01 | S. cerevisiae deletion strains, locus YLR268W, strain sec22, stronger effect = lower value 0.96 | S. cerevisiae deletion strains, locus YLR320W, strain mms22, stronger effect = lower value 0.996 | S. cerevisiae deletion strains, locus YLR330W, strain CHS5, stronger effect = lower value 0.99 | S. cerevisiae deletion strains, locus YLR342W, strain FKS1 (second series), stronger effect = lower value 1 | S. cerevisiae deletion strains, locus YLR342W, strain FKS1, stronger effect = lower value 0.973 | S. cerevisiae deletion strains, locus YLR357W, strain rsc2, stronger effect = lower value 1 | S. cerevisiae deletion strains, locus YLR370C, strain arc18, stronger effect = lower value 0.977 | S. cerevisiae deletion strains, locus YLR371W, strain rom2, stronger effect = lower value 0.984 | S. cerevisiae deletion strains, locus YLR384C, strain iki3, stronger effect = lower value 0.963 | S. cerevisiae deletion strains, locus YLR418C, strain cdc73, stronger effect = lower value 0.973 | S. cerevisiae deletion strains, locus YML016C, strain PPZ1, stronger effect = lower value 0.987 | S. cerevisiae deletion strains, locus YML032C, strain rad52, stronger effect = lower value 1 | S. cerevisiae deletion strains, locus YML120C, strain ndi1, stronger effect = lower value 0.998 | S. cerevisiae deletion strains, locus YML124C, strain tub3, stronger effect = lower value 1.01 | S. cerevisiae deletion strains, locus YMR058W, strain fet3, stronger effect = lower value 0.981 | S. cerevisiae deletion strains, locus YMR078C, strain ctf18, stronger effect = lower value 0.98 | S. cerevisiae deletion strains, locus YMR125W, strain sto1, stronger effect = lower value 0.99 | S. cerevisiae deletion strains, locus YMR129W, stronger effect = lower value 0.988 | S. cerevisiae deletion strains, locus YMR205C, strain PFK2, stronger effect = lower value 0.984 | S. cerevisiae deletion strains, locus YMR223W, strain ubp8, stronger effect = lower value 0.974 | S. cerevisiae deletion strains, locus YMR231W, strain pep5, stronger effect = lower value 0.979 | S. cerevisiae deletion strains, locus YMR307W, strain GAS1, stronger effect = lower value 0.968 | S. cerevisiae deletion strains, locus YNL067W, strain RPL9B, stronger effect = lower value 0.964 | S. cerevisiae deletion strains, locus YNL071W, strain lat1, stronger effect = lower value 0.918 | S. cerevisiae deletion strains, locus YNL128W, strain TEP1, stronger effect = lower value 0.968 | S. cerevisiae deletion strains, locus YNL153C, strain GIM3, stronger effect = lower value 0.923 | S. cerevisiae deletion strains, locus YNL183C, strain NPR1, stronger effect = lower value 0.933 | S. cerevisiae deletion strains, locus YNL209W, strain ssb2, stronger effect = lower value 0.975 | S. cerevisiae deletion strains, locus YNL233W, strain BNI4, stronger effect = lower value 0.963 | S. cerevisiae deletion strains, locus YNL248C, strain rpa49, stronger effect = lower value 0.967 | S. cerevisiae deletion strains, locus YNL250W, strain rad50, stronger effect = lower value 0.978 | S. cerevisiae deletion strains, locus YNL271C, strain bni1, stronger effect = lower value 0.971 | S. cerevisiae deletion strains, locus YNL298W, strain CLA4, stronger effect = lower value 0.977 | S. cerevisiae deletion strains, locus YNL307C, strain MCK1, stronger effect = lower value 0.979 | S. cerevisiae deletion strains, locus YNL322C, strain KRE1 (second series), stronger effect = lower value 0.954 | S. cerevisiae deletion strains, locus YNR049C, strain mso1, stronger effect = lower value 0.983 | S. cerevisiae deletion strains, locus YNR052C, strain pop2, stronger effect = lower value 0.979 | S. cerevisiae deletion strains, locus YOL006C, strain TOP1, stronger effect = lower value 0.98 | S. cerevisiae deletion strains, locus YOL012C, strain htz1 1.06 | S. cerevisiae deletion strains, locus YOL147C, strain pex11, stronger effect = lower value 0.989 | S. cerevisiae deletion strains, locus YOR001W, strain rrp6, stronger effect = lower value 0.938 | S. cerevisiae deletion strains, locus YOR061W, strain CKA2, stronger effect = lower value 0.987 | S. cerevisiae deletion strains, locus YOR069W, strain VPS5, stronger effect = lower value 0.989 | S. cerevisiae deletion strains, locus YOR070C, strain gyp1, stronger effect = lower value 0.986 | S. cerevisiae deletion strains, locus YOR080W, strain dia2, stronger effect = lower value 0.965 | S. cerevisiae deletion strains, locus YOR083W, strain WHI5, stronger effect = lower value 0.956 | S. cerevisiae deletion strains, locus YOR106W, strain vam3, stronger effect = lower value 0.929 | S. cerevisiae deletion strains, locus YOR136W, strain idh2, stronger effect = lower value 0.979 | S. cerevisiae deletion strains, locus YOR144C, strain elg1, stronger effect = lower value 0.994 | S. cerevisiae deletion strains, locus YOR184W, strain ser1, stronger effect = lower value 0.984 | S. cerevisiae deletion strains, locus YOR231W, strain MKK1, stronger effect = lower value 0.976 | S. cerevisiae deletion strains, locus YOR265W, strain rbl2, stronger effect = lower value 0.981 | S. cerevisiae deletion strains, locus YOR270C, strain vph1, stronger effect = lower value 0.88 | S. cerevisiae deletion strains, locus YOR290C, strain snf2, stronger effect = lower value 1.01 | S. cerevisiae deletion strains, locus YOR316C, strain cot1, stronger effect = lower value 0.988 | S. cerevisiae deletion strains, locus YPL051W, strain arl3, stronger effect = lower value 0.993 | S. cerevisiae deletion strains, locus YPL055C, strain LGE1, stronger effect = lower value 0.975 | S. cerevisiae deletion strains, locus YPL078C, strain atp4, stronger effect = lower value 0.927 | S. cerevisiae deletion strains, locus YPL106C, strain sse1, stronger effect = lower value 1.01 | S. cerevisiae deletion strains, locus YPL240C, strain hsp82, stronger effect = lower value 0.967 | S. cerevisiae deletion strains, locus YPL241C, strain CIN2, stronger effect = lower value 1 | S. cerevisiae deletion strains, locus YPL256C, strain CLN2, stronger effect = lower value 0.973 | S. cerevisiae deletion strains, locus YPR119W, strain clb2, stronger effect = lower value 0.993 | S. cerevisiae deletion strains, locus YPR141C, strain kar3, stronger effect = lower value 0.968 | S. cerevisiae deletion strains, locus YPR163C, strain tif3, stronger effect = lower value 0.985 | S. cerevisiae deletion strains, locus YPR167C, strain met16, stronger effect = lower value 0.984 | S. cerevisiae deletion strains, strain wtn01, stronger effect = lower value 0.992 | S. cerevisiae strains, strain wild type, stronger effect = lower value 0.985
